This is a sample that favours compounds with a hit; in the whole collection about 8.9% have one here.
KB-3-1 cytotox – qHTS assay for MDR1-selective chemotherapeutics: Primary screen using the parental adenocarcinoma cell KB-3-1; KB-3-1 viability, CellTiter-Glo ATP luminescence, 72 h; Potency, µM (doses to about 46.1 µM), actives largely listed as cytotoxic; hit rate 1.4% among 400,000; AID 1347075, 2019; also: potency is read from the fitted curve at half-maximal effect; % is scaled to controls: 0 for no effect and ±100 for the full control effect; nearly all actives have a fitted effect of over 60% in size
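Cells are dispensed, compounds pinned in, plates held at 37 °C for 72 h, then CellTiter-Glo is added and luminescence read after 10 minutes. Cell line: parental KB-3-1 in phenol-red-free DMEM, 10% FBS.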
MCF10A rereplic – A quantitative high throughput screen for small molecules that induce DNA re-replication in MCF 10a normal breast cells. MCF 10A DNA re-replication, Hoechst nuclear intensity, 48 h. Potency, µM (highest dose often 46.1 µM), for the others: top-dose activity, positive = re-replication, hits mostly activators. hit rate 2.9% among 350,000; also: potency is read from the fitted curve at half-maximal effect; % of control where 0% means no effect; nearly all actives have a fitted effect of over 50% in size
DRD3 antagonist – qHTS of D3 Dopamine Receptor Antagonist: qHTS; D(3) dopamine receptor (Homo sapiens), P35462; max response, negative = inhibition, %; D3R cells, DiscoveRx beta-arrestin luminescence, antagonist mode; active compounds read low; hit rate 2.5% among 360,000; in the data active = max response below about -50%; inconclusive = no clear call, values can overlap the other calls; also: % is scaled to controls: 0 for no effect and ±100 for the full control effect
Target sequence (P35462 whole entry, looked up): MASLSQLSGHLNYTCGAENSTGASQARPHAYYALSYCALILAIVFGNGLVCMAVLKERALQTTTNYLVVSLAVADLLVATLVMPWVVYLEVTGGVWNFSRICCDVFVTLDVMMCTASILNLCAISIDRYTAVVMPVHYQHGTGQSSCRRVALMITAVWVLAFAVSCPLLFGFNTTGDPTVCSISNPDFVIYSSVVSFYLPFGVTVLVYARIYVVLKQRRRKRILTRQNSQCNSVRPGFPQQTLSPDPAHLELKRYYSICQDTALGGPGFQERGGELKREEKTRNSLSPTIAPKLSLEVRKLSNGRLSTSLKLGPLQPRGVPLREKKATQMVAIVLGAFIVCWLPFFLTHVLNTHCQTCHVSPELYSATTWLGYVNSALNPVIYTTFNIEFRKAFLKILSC
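Cells expressing the human receptor were seeded at 1500 cells/well, incubated overnight at 37 degrees C in 5% CO2, then exposed to library compounds with dopamine controls for 90 minutes at 37 degrees C before luminescent detection.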
DRD3 agonist – qHTS of D3 Dopamine Receptor Agonist: qHTS; D(3) dopamine receptor (Homo sapiens), P35462; D3R DiscoveRx beta-arrestin cells, luminescence, 90 min; max activation, %; hit rate 0.58% among 410,000; AID 652048, 2013; in the data active = max activation above about 30%; also: 0% is about no effect
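Cells at 1500/well, incubated overnight, then treated with pinned compounds (dopamine as control) for 90 min at 37 degrees C. DiscoveRx reagent added for 30 - 60 minutes at room temperature; luminescence read.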
KB-V1 cytotox – qHTS assay for MDR1-selective chemotherapeutics: Primary screen using the drug-selected MDR subline cells KB-V1 | hit rate 3.4% among 400,000 | KB-V1 MDR cells viability, CellTiter-Glo, 72 h | AID 1347076, 2019 | Potency, µM (top dose mostly 46.1 µM), usual class: cytotoxic; also: potency is read from the fitted curve at half-maximal effect; % is scaled to controls: 0 for no effect and ±100 for the full control effect; nearly all actives have a fitted effect of over 60% in size
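Cytotoxicity toward P-gp-expressing KB-V1 cells was determined as loss of CellTiter-Glo luminescence after 72 h at 37 degrees C. Compounds were tested in quantitative HTS format across a concentration range, with curves fitted to normalized data.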
SW480 rereplic – A quantitative high throughput screen for small molecules that induce DNA re-replication in SW480 colon adenocarcinoma cells; SW480 DNA re-replication, Hoechst DNA content imaging, 48 h; Potency, µM (titrated, usually from 46.1 µM), for the others: at the highest dose re-replication activation, usual class: activators; hit rate 1.8% among 340,000; AID 624297, 2012; also: potency is read from the fitted curve at half-maximal effect; % of control where 0% means no effect; nearly all actives have a fitted effect of over 55% in size
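Hoechst fluorescence of nuclei (405 nm excitation, 500-530 nm emission) measured by plate-scanning imager after 48 hr compound exposure at 37 C; re-replication scored as increased number of nuclei with elevated intensity.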
* = called active by the depositor; i = inactive; ? = inconclusive; / = not tested or not shown. Unless noted, calls follow the shape of the dose curve; as a rule, active = well fitted curve in the direction sought with a large enough effect; inconclusive = small, poorly fitted or top-dose-only effect, or another doubt; inactive = no such curve, though single readings can be large; an effect the other way counts as inactive or inconclusive.

SMILES | KB-3-1 cytotox | MCF10A rereplic | DRD3 antagonist | DRD3 agonist | KB-V1 cytotox | SW480 rereplic
COc1ccc(C2Cc3ccccc3C(=O)O2)cc1 (stereo not drawn) | i | -3% | -2 | -1 | ? | 21µM*
Cc1nc(C(=O)Nc2ccccc2Cl)cc2c1[nH]c1ccccc12 | 7.3µM* | -1% | 1 | 0 | 2.9µM* | ?
O=C(c1cnn2c(-c3ccccc3)cc(-c3ccccc3)nc12)N1CCN(Cc2ccccc2)CC1 | ? | ? | -14 | -8 | i | 18µM*
CCOc1ccc(NC(=O)CSc2cn(CC(=O)N3CCCCCC3)c3ccccc23)cc1 | / | / | / | 7 | / | /
Cc1cc(Br)ccc1NC(=O)c1sc2ncnc(N3CCN(c4ccccn4)CC3)c2c1C | 6.5µM* | 7.3µM* | -2 | -3 | ? | 15µM*
COc1cc(C2C(C#N)=C(N)Oc3cc(N)ccc32)cc(OC)c1OC (stereo not drawn) | ? | 1.2µM* | -10 | -5 | ? | 1.2µM*
c1ccc(NCc2nc3ccccc3n2CCOc2ccccc2)cc1 | i | 3% | 23 | 4 | ? | /
Cc1cc(C)c2c(=O)cc(C(=O)Nc3sc4c(c3C(=O)NCc3ccccc3)CCCC4)oc2c1 | / | / | / | -3 | / | /
CCOc1ccc(NC(=O)c2ccc(Cn3nc(C)cc3C)o2)cc1 | i | -3% | 2 | 9 | i | -1%
O=S(=O)(c1ccc(Cl)cc1)c1nc(-c2cccs2)oc1SCc1ccc(F)cc1 | i | / | / | 3 | ? | /
COc1ccc(/C=N/N2C(=O)CSC2=S)cc1Br | i | -6% | 21 | 37* | ? | -4%
Cc1cccc(N2CCN(C(=O)c3cn(CC(C)C)c(=O)c4c3c3ccccc3n4C)CC2)c1C | i | / | / | 30* | i | /
CCOC(=O)c1ccc(-n2ccnc2)c(NC(=O)c2ccc(C(C)(C)C)cc2)c1 | i | ? | ? | -2 | i | 13µM*
CCOc1ccccc1N1CCN(S(=O)(=O)c2ccc(C3CCCCC3)cc2)CC1 | i | / | / | -9 | i | /
CCC1(C)Cc2c(sc3[nH]c(=S)[nH]c(=S)c23)CO1 (stereo not drawn) | i | -5% | 0 | -2 | i | 3%
C#CCn1c2ccccc2c2nc3ccccc3nc21 | i | -9% | 19 | 1 | 18µM* | -2%
O=C(Nc1cccn(Cc2ccccc2)c1=O)NC1CCCCC1 | i | 9% | -16 | -4 | 4.1µM* | 5%
CCN(CC)S(=O)(=O)c1ccc2oc(C(=O)N(C)Cc3ccccc3)c(C)c2c1 | i | / | / | 2 | ? | /
CCOc1cc(CN2CCN(C(=O)c3cccc4ccccc34)CC2)ccc1OC | i | -1% | -1 | 0 | ? | ?
COc1ccccc1NC(=O)/C=C\c1ccco1 | i | 6% | -1 | 1 | i | -1%
CN(C(=O)CSc1nc2ccccc2n1CC(=O)N(C)c1ccc(F)cc1)c1ccccc1 | i | / | / | -4 | i | /
CCOc1ccc(NC(=O)C(c2ccccn2)N(C(=O)CCl)c2ccc(OC)cc2)cc1 (stereo not drawn) | i | 0% | 29 | 4 | ? | ?
Cc1ccc(NC(=S)NCCO)c(C)c1 | i | 1% | -56* | -7 | i | 0%
CCOC(=O)N/N=C/c1ccc(N(CC)CC)cc1O | 21µM* | 23µM* | -4 | -4 | ? | 16µM*
CC(=O)N1CC(c2ccccc2)C(c2ccc(Cl)cc2)=N1 (stereo not drawn) | i | 5% | -21 | -5 | 15µM* | -2%
SMILES | KB-3-1 cytotox | MCF10A rereplic | DRD3 antagonist | DRD3 agonist | KB-V1 cytotox | SW480 rereplic
CN(C)c1ccc(C(=O)c2ccc(O)cc2O)cc1 | i | 14% | -21 | -4 | ? | 0%
COc1ccc(CCN(C(=O)c2snc(C(N)=O)c2N)C(C(=O)NCC2CCCO2)c2ccc(F)cc2)cc1OC (stereo not drawn) | i | 8% | 10 | 36* | i | -14%
COc1ccccc1/C=C1\SC(=S)N(CCC(=O)Nc2cccc(O)c2)C1=O | i | 10µM* | -20 | 0 | i | -24%
O=C(NC(=S)NCc1ccc(F)cc1)c1ccccc1 | i | -1% | 1 | -2 | 21µM* | ?
CS(=O)(=O)c1ccc(C(=O)Nc2ccc(N3CCOCC3)cc2)c(Cl)c1 | i | 0% | -5 | -9 | i | ?
COc1ccccc1N1CCN(/N=C\c2ccccc2)CC1 | i | -2% | 16 | 6 | i | -11%
CCn1c(NCc2cc(Br)ccc2NS(=O)(=O)c2ccc(C)cc2)nc2ccccc21 | ? | -4% | 0 | -6 | 18µM* | 4%
CC(C)=CCNc1ncnc2c1c(C#N)cn2C1OC(CO)C(O)C1O (stereo not drawn) | ? | 15µM* | 11 | 3 | ? | ?
CCc1ccc(S(=O)(=O)Nc2ccc(O)c3c(=O)cc(-c4ccccc4Cl)oc23)cc1 | i | -31% | -22 | -42 | i | 5%
CN(C)S(=O)(=O)c1cccc(NC(=O)c2cccc(NS(=O)(=O)c3ccccc3)c2)c1 | 12µM* | 20% | 6 | 10 | ? | -2%
NC[C@@H]1CC[C@@H](N)[C@@H](O[C@H]2[C@H](O)[C@@H](O[C@H]3O[C@H](CO)[C@@H](O)[C@H](N)[C@H]3O)[C@H](N)C[C@@H]2N)O1 | / | / | / | -8 | / | /
NC(=S)N/N=C/c1ccc(-c2cc(Cl)ccc2Cl)o1 | i | 0% | ? | -20 | 7.3µM* | -3%
CN(Cc1ccc(F)cc1)C(=O)c1cccc(NS(=O)(=O)c2ccccc2)c1 | i | -2% | -4 | 0 | i | -3%
COc1ccc(/C=C/c2nnc(NC(=O)CSc3ccc(C)cc3)s2)cc1 | ? | 8.2µM* | -22 | -6 | i | ?
Cc1ccc(S(=O)(=O)Nc2cc(C(=O)NCCN(C)C)ccc2N2CCCCC2)cc1 | ? | ? | -64* | -20 | ? | ?
COc1cccc(/C=C/c2nc(C#N)c(N3CCN(C)CC3)o2)c1 | i | / | / | -16 | i | /
Cc1ccccc1NCC(=O)N/N=C/c1c(C)c(C(=O)c2ccc(Cl)cc2)n2ccccc12 | ? | ? | 24 | 1 | ? | /
